Shown is part of a subset that was picked to be rich in hits.
ROS inducer – cancer cell ROS induction; U2OS ROS induction, H2DCF-DA fluorescence; ROS induction (% of piperlongumine), % at 10 µM; hit rate 2% among 46,000; in the data active = ROS induction above about 79%, passing the limit was not always enough
Hits are given with their value; 0 = inactive.

SMILES | ROS inducer
C[C@H]1CN([C@@H](C)CO)C(=O)Cc2cc(NS(=O)(=O)c3ccc(F)cc3)ccc2O[C@H]1CN(C)Cc1ccc2c(c1)OCO2 | 109
C[C@H](CO)N1C[C@H](C)[C@H](CN(C)S(C)(=O)=O)Oc2ncc(-c3cccc(C(F)(F)F)c3)cc2C1=O | 0
Cc1ccc(CN2CC34C=CC(O3)C(C(=O)NCCc3ccc(Cl)cc3)C4C2=O)cc1 (stereo not given) | 0
COc1ccc2nc(C)cc(Nc3ccccc3)c2c1 | 0
CC1(C)Oc2ccc(NC(=O)C3(c4ccccc4)CCCC3)cc2O1 | 0
N#Cc1c(C(F)(F)F)cc(-c2cccs2)nc1SCC(=O)Nc1ccccc1C(F)(F)F | 0
CC(=O)NC1CC(C)(C)N(OC(=O)c2ccccn2)C(C)(C)C1 | 0
O=C1O[C@H](c2ccccc2)[C@H](c2ccccc2)N2[C@H]1[C@@H](C(=O)N1CCN(c3ncccn3)CC1)[C@]1(C(=O)Nc3ccc(C#CCCO)cc31)[C@H]2c1ccc(OCCO)cc1 | 0
CCOC(=O)c1cnc(-c2ccccc2)nc1NCc1ccccc1 | 0
CCOC(=O)C(C)Sc1nnc(Cn2c(=O)sc3ccccc32)n1-c1cccc(Cl)c1 (stereo not given) | 0
Cc1ccc(-c2csc(-c3ccc(C(F)(F)F)cc3)n2)cc1 | 0
CC(NC(=O)C1CCN(C(=O)N(C)C)CC1)c1ccccc1 (stereo not given) | 0
O=C(NCCc1cn2ccccc2n1)c1cccc(C(F)(F)F)c1 | 0
Cc1ccc(CN(C)C[C@@H]2OCc3cnnn3CCCC(=O)N([C@@H](C)CO)C[C@@H]2C)cc1 | 0
O=C(NCc1ccccn1)c1cc(-c2ccccc2)on1 | 0
COc1ccc(OC)c(NC(=O)CSc2nc(-c3ccccc3)cs2)c1 | 0
C[C@H](CO)N1C[C@H](C)[C@H](CN(C)C(=O)NC2CCCCC2)Oc2ncc(-c3ccccc3)cc2C1=O | 0
O=C(CN1C(=O)c2ccccc2C1=O)N(Cc1ccccc1)Cc1ccccc1 | 0
Fc1ccc(-c2csc(N3CCN(C/C=C\c4ccccc4)CC3)n2)cc1 | 0
COc1ccc(CCNC(=O)c2ccc3c(=O)n(CC4CCCO4)c(=S)[nH]c3c2)cc1OC (stereo not given) | 0
C[C@@H]1CCCCO[C@H](CN(C)S(=O)(=O)c2ccc(F)cc2)[C@@H](C)CN([C@H](C)CO)C(=O)c2cc(NS(=O)(=O)c3cccs3)ccc2O1 | 0
C[C@@H]1CCCCO[C@H](CN(C)C(=O)Nc2ccc3c(c2)OCO3)[C@@H](C)CN([C@H](C)CO)C(=O)c2cc(NC(=O)Nc3ccccc3)ccc2O1 | 0
O=C(Nc1cccc(-c2nc3ccccc3[nH]2)c1)c1ccccc1 | 0
COc1ccccc1NC(=O)CSc1ncn(-c2ccccc2)n1 | 0
O=S(=O)(/N=C(\Nc1ccccc1)c1ccccc1)c1ccc(Br)cc1 | 0
SMILES | ROS inducer
O=C1O[C@H](c2ccccc2)[C@H](c2ccccc2)N2[C@H]1[C@@H](C(=O)N1CCN(c3ncccn3)CC1)[C@]1(C(=O)Nc3ccccc31)[C@H]2c1ccccc1OCCO | 170
C[C@@H]1CN([C@@H](C)CO)C(=O)c2cccc(NC(=O)Nc3ccccc3)c2O[C@@H]1CN(C)S(C)(=O)=O | 0
CCCN(CCC)C(=O)CSc1nc2ccsc2c(=O)n1Cc1ccccc1Cl | 0
COc1cccc(-c2cnc3c(c2)C(=O)N([C@H](C)CO)C[C@H](C)[C@H](CN(C)C(=O)Nc2cccc4ccccc24)O3)c1 | 93
CCCN1C(=O)C2(c3ccccc31)c1c(oc3ccccc3c1=O)C(=O)N2CCOC (stereo not given) | 0
Cc1cc(C)c(C#N)c(SCCS(=O)(=O)Cc2ccc(Cl)cc2)n1 | 0
Cc1noc(C)c1S(=O)(=O)Nc1cccc2c1O[C@H](CN(C)Cc1ccc(-c3ccccc3)cc1)[C@H](C)CN([C@@H](C)CO)C2=O | 122
C[C@@H]1CN([C@@H](C)CO)C(=O)c2cccc(NS(=O)(=O)c3cn(C)cn3)c2O[C@@H]1CN(C)Cc1ccc2c(c1)OCO2 | 0
COCCN1C(=O)/C(=C/c2cc(C)n(-c3ccncc3)c2C)C(=O)N(c2ccccc2)C1=O | 0
Cc1ccc(S(=O)(=O)Nc2ccc3c(c2)C(=O)N([C@H](C)CO)C[C@H](C)[C@@H](CN(C)C)OCCCC[C@@H](C)O3)cc1 | 0
C[C@@H]1CN([C@@H](C)CO)C(=O)c2cccc(NS(=O)(=O)c3ccccc3)c2O[C@@H]1CN(C)C(=O)Nc1ccc2c(c1)OCO2 | 0
Cc1ccc(S(=O)(=O)N2CCN(C(=O)c3ccccc3)C2c2ccccc2)cc1 (stereo not given) | 0
COc1ccc(CN2C(=O)[C@@H]3[C@H]4C(=O)O[C@H](c5ccccc5)[C@@H](C)N(C)C(=O)CC/C=C/[C@H]4O[C@@]34C=CCN(Cc3ccccc3)C(=O)[C@@H]24)cc1 | 122
COc1ccc(NC(=O)Cc2nc(-c3ccc([N+](=O)[O-])cc3)cs2)cc1 | 94
CC(C)NC(=O)N(C)C[C@@H]1Oc2ncc(-c3cccc(C(F)(F)F)c3)cc2C(=O)N([C@H](C)CO)C[C@@H]1C | 0
O=C(NC(c1ccccc1)c1ccccc1)c1ccccc1Cl | 0
Cc1cccc(C(=O)Nc2cccc(OCC(=O)O)c2)c1 | 0
C[C@@H]1CN([C@H](C)CO)C(=O)Cc2cc(NC(=O)Nc3ccc4c(c3)OCO4)ccc2O[C@@H]1CN(C)CC1CCCCC1 | 0
CCc1ccc2c(c1)=C(c1[nH]c(=S)[nH]c1O)C(=O)N=2 | 124
CCOC(=O)C1CCN(/C=C(\C#N)S(=O)(=O)c2ccccc2)CC1 | 0
C=C1C(=O)O[C@H]2C1[C@H](OC(=O)/C(=C/CO)COC(=O)/C(C)=C/CO)CC(=C)[C@@H]1CC(=O)[C@@H](C)[C@@H]12 (stereo not given in full) | 87
CCNC(=S)Nc1sc2c(c1C#N)CCC(C)C2 (stereo not given) | 167
CSc1scc(NC(=O)c2ccc(Cl)cc2)c1S(=O)(=O)C(C)C | 0
O=C(COc1ccc2ccccc2c1)Nc1ccc2nn(-c3ccccc3)nc2c1 | 0
C[C@H](CO)N1C[C@H](C)[C@H](CN(C)C(=O)Nc2ccc3c(c2)OCO3)Oc2c(NS(=O)(=O)c3ccccc3)cccc2C1=O | 100
SMILES | ROS inducer
O=C(O)C1CC=CCC1C(=O)Nc1ccccc1S (stereo not given) | 0
C[C@@H]1CN([C@@H](C)CO)C(=O)c2cccc(NC(=O)Nc3ccc4c(c3)OCO4)c2O[C@@H]1CN(C)Cc1ccc(C(=O)Nc2ccccc2N)cc1 | 0
C[C@@H]1CN([C@@H](C)CO)C(=O)Cc2cc(NC(=O)Nc3ccc4c(c3)OCO4)ccc2O[C@@H]1CN(C)C | 99.3
CCc1n[nH]c(=S)c2cc3sccc3n12 | 0
Clc1ccc(CSc2ncccn2)cc1 | 94
CC1C2CC(C(S(=O)(=O)N3CCOCC3)C2=O)C1(C)C (stereo not given) | 115
O=C(c1cnn(-c2ccccc2)c1-n1cccc1)N1CCc2ccccc21 | 0
C[C@@H]1CN([C@H](C)CO)C(=O)Cc2cc(NC(=O)Nc3ccc4c(c3)OCO4)ccc2O[C@H]1CN(C)C | 0

Assay outcomes (PubChem BioAssay)
